Records with an inconclusive call do not appear. The source made the active and inactive calls. Unless noted, the call rests on the fitted dose curve.
What was measured:
[1] = qHTS for Inhibitors of the Functional Ribonucleoprotein Complex (vRNP) of Lassa (LASV) Arenavirus: LASV Primary Screen - GLuc reporter signal (AID 1347082; calls by dose curve; tested in HEK293 reporter line; further: nearly all actives have a fitted effect of over 60% in size)
[2] = qHTS for Inhibitors of the Functional Ribonucleoprotein Complex (vRNP) of Lassa (LASV) Arenavirus: Viability assay - alamar blue signal for LASV Primary Screen (AID 1347083; calls by dose curve; tested in HEK293 reporter line; further: nearly all actives have a fitted effect of over 80% in size)
[3] = qHTS for Inhibitors of the Functional Ribonucleoprotein Complex (vRNP) of Lymphocytic Choriomeningitis Arenaviruses (LCMV): Viability assay - alamar blue signal for LCMV Primary Screen (AID 1347085; calls by dose curve; tested in HEK293 reporter line; further: nearly all actives have a fitted effect of over 80% in size)
[4] = molecular target: Nucleoprotein (Lymphocytic choriomeningitis virus (strain Armstrong)) (UniProt P09992); test: qHTS for Inhibitors of the Functional Ribonucleoprotein Complex (vRNP) of Lymphocytic Choriomeningitis Arenaviruses (LCMV): LCMV Primary Screen - GLuc reporter signal (AID 1347086); further: nearly all actives have a fitted effect of over 70% in size

Measured: Potency
Further: series mostly up to about 57 µM.

Nucleoprotein (Lymphocytic choriomeningitis virus (strain Armstrong)), sequence (P09992 whole entry, looked up): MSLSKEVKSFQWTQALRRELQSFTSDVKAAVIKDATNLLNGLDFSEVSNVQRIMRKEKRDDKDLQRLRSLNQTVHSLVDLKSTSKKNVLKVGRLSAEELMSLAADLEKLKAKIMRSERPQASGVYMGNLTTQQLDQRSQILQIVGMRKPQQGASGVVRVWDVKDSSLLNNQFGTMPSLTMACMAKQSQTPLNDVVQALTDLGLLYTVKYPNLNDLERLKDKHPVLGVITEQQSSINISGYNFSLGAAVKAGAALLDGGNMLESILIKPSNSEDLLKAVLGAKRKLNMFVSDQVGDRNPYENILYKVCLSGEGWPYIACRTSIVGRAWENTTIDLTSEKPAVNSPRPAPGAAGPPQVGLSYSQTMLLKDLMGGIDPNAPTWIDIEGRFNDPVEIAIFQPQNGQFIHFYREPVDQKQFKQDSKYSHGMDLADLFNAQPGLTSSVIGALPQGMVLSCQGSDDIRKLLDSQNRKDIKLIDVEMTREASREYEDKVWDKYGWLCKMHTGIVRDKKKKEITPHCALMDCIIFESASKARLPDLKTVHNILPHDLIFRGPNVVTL

O=S1(=O)c2cccc3cccc(c23)N1CCCN1CCN(c2ccc(F)cc2)CC1
inactive: all assays above

Cc1oc(-c2ccccc2)nc1CCC(=O)c1ccc(CC2SC(=O)NC2=O)cc1 (stereo unspecified)
inactive: all assays above

CCn1cc(C(=O)O)c(=O)c2cc(F)c(N3CCN(C)CC3)cc21
inactive: all assays above

CCCN(CCC)C(=O)C(CCC(=O)O)NC(=O)c1ccccc1 (stereo unspecified)
inactive: all assays above

CC(C)=CCOc1ccc(/C=C/C(=O)c2ccc(OCC=C(C)C)cc2OCC(=O)O)cc1
inactive: all assays above

Oc1ccc(CCNCCCCCCNCCc2ccccc2)cc1O
inactive: all assays above

Cc1ncc([N+](=O)[O-])n1C
inactive: all assays above

CCCCCCCCCCCCCCC[C@H](O)[C@@H](N)CO
inactive: all assays above

Cc1c(N(C)C)c(=O)n(-c2ccccc2)n1C
inactive: all assays above

CC[N+]1(CC)CCC(=C(c2ccccc2)c2ccccc2)C1C (stereo unspecified)
inactive: all assays above

Nc1nc(=O)n([C@@H]2O[C@H](CO)[C@@H](O)[C@@H]2F)cc1I
inactive: all assays above

CNC(=O)CN(CCN(CCN(CC(=O)[O-])CC(=O)NC)CC(=O)[O-])CC(=O)[O-].O.[Gd+3]
inactive: all assays above

CCN(CC)CCOCCOC(=O)C1(c2ccccc2)CCCC1
inactive: all assays above

C[N+](C)(C)CCCCCCCCCC[N+](C)(C)C
inactive: all assays above

O=C1CC2(CCCC2)CC(=O)N1CCNCC1COc2ccccc2O1 (stereo unspecified)
inactive: all assays above

COc1ccc2cc1Oc1ccc(cc1)C[C@H]1c3c(cc4c(c3Oc3cc5c(cc3OC)CCN(C)[C@@H]5C2)OCO4)CCN1C
inactive: all assays above

C1CCC(C(CC2CCCCN2)C2CCCCC2)CC1 (stereo unspecified)
inactive: all assays above

Cc1ccc2c(c1)c1c3n2CCNC3CCC1 (stereo unspecified)
inactive: all assays above

CC1(C)O[C@@H]2C[C@H]3[C@@H]4C[C@H](F)C5=CC(=O)CC[C@]5(C)[C@H]4[C@@H](O)C[C@]3(C)[C@]2(C(=O)CO)O1
inactive: all assays above

CC(C)(Oc1ccc(CCNC(=O)c2ccc(Cl)cc2)cc1)C(=O)O
inactive: all assays above

CC[N+](CC)(CC)CCOC(=O)C(C1CCCC1)C1CCCC1
inactive: all assays above

Cc1cc(CC(=O)O)n(C)c1C(=O)c1ccc(Cl)cc1
inactive: all assays above

Cc1cc(C(C)(C)C)c(O)c(C)c1CC1=NCCN1
inactive: all assays above

Oc1ccc(Cl)cc1Sc1cc(Cl)ccc1O
inactive: all assays above

O=C(O)Cc1ccc2c(c1)C(=O)c1ccccc1CO2
inactive: all assays above

CCCCN(CCCC)CCC(O)c1cc2c(Cl)cc(Cl)cc2c2cc(C(F)(F)F)ccc12 (stereo unspecified)
inactive: all assays above

CCN(CC)CC(=O)Nc1c(C)cccc1C(=O)OC
inactive: all assays above

COc1cccc(N(C)C(=S)Oc2ccc3c(c2)CCCC3)n1
inactive: all assays above

C[C@]12CCC(=O)C=C1[C@@H]1C[C@@H]1[C@H]1[C@@H]3[C@@H]4C[C@@H]4[C@@]4(CCC(=O)O4)[C@@]3(C)CC[C@@H]12
inactive: all assays above

CN1CCC(OC(c2ccccc2)c2ccccc2)CC1
inactive: all assays above

CC1=C(C(=O)OC(C)C)C(c2cccc([N+](=O)[O-])c2)C(C(=O)OC2CN(C(c3ccccc3)c3ccccc3)C2)=C(N)N1 (stereo unspecified)
inactive: all assays above

CC(C)[C@@H]1CC[C@@H](C)CC1=O
inactive: all assays above

CC(C(=O)O)c1ccc(CC2CCCC2=O)cc1 (stereo unspecified)
inactive: all assays above

O=C(O)c1ccc(OCCN2CCCCC2)cc1
inactive: all assays above

CN(C)C(=O)Nc1ccc(Cl)c(Cl)c1
inactive: all assays above

CCCc1ncc(C(=O)O)s1
inactive: all assays above

CCC1(c2cnc[nH]2)Cc2ccccc2C1
inactive: all assays above

CC(C)(C)CC(=O)OCC(=O)[C@@]1(O)CC[C@H]2[C@@H]3CCC4=CC(=O)C=C[C@]4(C)[C@H]3[C@@H](O)C[C@@]21C
inactive: all assays above

CCCCC/C=C\C/C=C\CCCCCCCC(=O)NC(C)c1ccccc1 (stereo unspecified)
inactive: all assays above

CCN(CC)CCN
inactive: all assays above

CC(=O)O[C@]1(C(C)=O)CC[C@H]2[C@@H]3C=C(Cl)C4=CC(=O)CC[C@]4(C)[C@H]3CC[C@@]21C
inactive: all assays above

CCOC(=O)CN1CCCC1=O
inactive: all assays above

OCCN1CCN(CCCN2c3ccccc3C=Cc3ccccc32)CC1
inactive: all assays above

CCN(CC)CCNC(C(=O)OCCC(C)C)c1ccccc1 (stereo unspecified)
inactive: all assays above

CCCCCOc1ccccc1/C(=C\SC)n1ccnc1
inactive: all assays above

CC(=O)c1ccc2c(c1)N(CCCN(C)C)c1ccccc1S2
inactive: all assays above

C[C@]12CC[C@@H]3c4ccc(O)cc4CC[C@H]3[C@@H]1CCC2=O
inactive: all assays above

CCNC(=O)NCCCOc1cccc(CN2CCCCC2)c1
inactive: all assays above

Cl/C(=C\n1cncn1)c1ccc(Cl)cc1Cl
inactive: all assays above

NC(=O)CCCCC1CCSS1 (stereo unspecified)
inactive: all assays above

CC(=O)OCC1=C(C(=O)O)N2C(=O)[C@@H](NC(=O)CSc3ccncc3)[C@H]2SC1
inactive: all assays above

Oc1c(I)cc(Cl)c2cccnc12
inactive: all assays above

CC(C)OC(=O)c1cc2c(OCC(O)CNC(C)(C)C)cccc2[nH]1 (stereo unspecified)
inactive: all assays above

COc1cc(NS(=O)(=O)c2ccc(N)cc2)nc(OC)n1
inactive: all assays above

COc1ccc(S(=O)(=O)N2c3ccc(Cl)cc3[C@@](O)(c3ccccc3Cl)[C@H]2C(=O)N2CCC[C@@H]2C(N)=O)cc1OC
inactive: all assays above

COC(=O)C1=C(C)NC(COC(N)=O)=C(C(=O)OC(C)C)C1c1cccc(Cl)c1Cl (stereo unspecified)
inactive: all assays above

COc1cccc(CCc2ccccc2OCC(CN(C)C)OC(=O)CCC(=O)O)c1 (stereo unspecified)
inactive: all assays above

CCCCCCCCCCCC[N+](C)(C)Cc1ccccc1
inactive: all assays above
